Activity calls are given as the source filed them. A call without a number means that no potency is given here. Calls come from the whole dose curve; as a rule, active = well fitted inhibition curve with a large enough effect; inconclusive = small, poorly fitted or top-dose-only effect; inactive = flat fitted curve, though single readings scatter. *1 amine or outer side, *2 acyl side, *3 side chain or, on linkers, in order; H or OH if unused. Where a SMILES comes first, the peptide text is derived from it. [ ]: non-standard residue; d: D form. The star is where a group is joined. X13 = O=C(C(CC(O)CO)O[*:1])[*:2]; NMeV = CN[CH](C(=O)O)C(C)C; Hexanoyl = CCCCCC(=O)*; NMeA = CN[CH](C)C(=O)O; βAla = NCCC(=O)O

The test deals with Luciferin 4-monooxygenase (Photinus pyralis) (UniProt P08659). As to the kind of experiment: Primary firefly luciferase (FLuc) qHTS assay for identification of artifact compounds. (AID 1845220). Note: nearly all actives have a fitted effect of over 60% in size. Conditions: purified firefly luciferase, luminescence, 5 min; series mostly up to 54.1 µM. The text has this:
PI: Alexander Tropsha Ph.D.
UNC Eshelman School of Pharmacy
University of North Carolina, Chapel Hill, North Carolina
Hits from high-throughput screening (HTS) of chemical libraries are often false positives due to their interference with the assay detection technology. In response to this problem, we generated the largest publicly available library of chemical liabilities and developed a free webtool to predict HTS artifacts, both of which are described herein. More specifically, we generated, curated, and integrated HTS datasets for thiol reactivity, redox activity, and luciferase (firefly and nano) activity. Using these curated datasets, we developed and validated several Quantitative Structure-Interference Relationship (QSIR) models to predict nuisance behavior. […] These models were employed for virtual profiling of the National Center for Advancing Translational Science's (NCATS) in-house library, and 256 compounds for each assay were selected for the experimental validation of nuisance behavior. The BA for these external predictions ranged from 58 to 78% for compounds within the applicability domains of the models. […] The models developed in this study, along with aggregation models previously developed by our group (SCAM Detective) were implemented in "Liability Predictor," an online tool which may be used as part of chemical library design or for triaging HTS hits. Both the models and the curated datasets are publicly available at https://liability.mml.unc.edu/.
SEQUENCE No. (e.g., 1, 2, 3, etc.); […] (e.g., Cells, Incubation, Reagent, etc.); VALUE; DESCRIPTION.
1; Reagent; 3 uL; Luciferase substrate mixture.
2; Compounds and control; 16 nL; Kalypsis pin tool (Wako USA) equipped with a 1536-well pin head.
4; Reagent; 1 uL; Luciferase enzyme.
6; Detection; Luminescence, ViewLux microplate reader.
NOTES (numbers refer to Sequence numbers above)
1. 3 uL of luciferase substrate mixture containing D-luciferin and ATP (final concentrations of 10 uM and 10 uM, respectively) in assay buffer (10 mM Mg-acetate, 0.01% Tween-20, 0.05% bovine serum albumin, 50 mM Tris acetate, pH 7.6) was dispensed into all wells of a 1536-well assay plate (solid-bottom white plate; Greiner Bio One, Monroe, NC).
2. A Wako Pin-tool (Wako Automation, Richmond, VA) was used to transfer 16 nL of compounds (consisting of 7-plates in qHTS format, final concentration range 18.3 nM to 114 uM) or control PTC124 (final concentration range 1.22 nM to 40 uM).
3. 15 min. incubation at room temperature protected from light.
4. 1 uL of luciferase enzyme (final concentration 10 nM, Photinus pyralis luciferase) or buffer was dispensed for a final assay volume of 4 uL.
5. Plates were centrifuged (121xg, 15 seconds) and incubated for 5 minutes.
6. Samples were read for luminescence on a ViewLux CCD imager (PerkinElmer). Data were normalized to no-enzyme (0% activity) and no-inhibitor (DMSO; 100%) controls and the resulting percent inhibition data were fitted to a 4-parameter Hill equation using NCATS in-house software.
As to `C[C@H]1[C@H](C)C[C@@H](C(=O)O)C2CC[C@]3(C)C(=CC[C@@H]4[C@@]5(C)CC[C@H](O)C(C)(C)[C@@H]5CC[C@]43C)[C@@H]21` (stereo not given in full), the Potency entry was “inactive”.

As for `C=C(C)C(O)COc1ccc(CC(=O)O)cc1` (stereo not given), the Potency entry is “inactive”.

Regarding `CC1=CC(=O)CC(C)(C)C1CCC(C)O[C@@H]1O[C@H](CO)[C@@H](O)[C@H](O)[C@H]1O` (stereo not given in full), the Potency result is “inactive”.

On to `Cc1cc(CO)c(O)c(C(=O)CC2CC(=O)NC(=O)C2)c1`, for which the Potency entry is “inactive”.

For `C=C[C@H]1[C@H](O[C@@H]2O[C@H](CO)[C@@H](O)[C@H](O)[C@H]2O)OC=C(C(=O)OC)[C@H]1CC=O`, the Potency entry was “inactive”.

Take `COC(=O)C(CC1(O)c2ccccc2N2C(=O)C(C)(C)N(O)C21)n1cnc2ccccc2c1=O` (stereo not given): the Potency result is “inactive”.

Regarding `C=C(COC(=O)CC(C)C)C1Cc2cc(C(C)=O)ccc2O1` (stereo not given), the Potency entry was “inactive”.

For `Cn1nccc1-c1ccccc1Oc1ccc(S(=O)(=O)Nc2nccs2)cc1C#N`, the Potency entry is “inactive”.

For the compound `O=C(Nc1cc(-c2ccccc2)nn1-c1ccccc1)c1ccc([N+](=O)[O-])cc1`, the Potency result was “inactive”.

In the case of `Cc1occc(=O)c1O[C@@H]1O[C@H](CO)[C@@H](O)[C@H](O)[C@H]1O`, the Potency result was “inactive”.

On to `CS(=O)(=O)c1ccccc1N1CCN(c2nc3c(c(=O)[nH]2)CSCC3)CC1`, for which the Potency result is “inactive”.

For the compound `CC(C)=CC[C@H]1O[C@]2(O)C([C@H]3CCC4[C@@]5(C)CC[C@H](O[C@@H]6O[C@H](CO)[C@H](O)[C@H](O[C@@H]7O[C@H](CO)[C@@H](O)[C@H](O)[C@H]7O)[C@H]6O[C@@H]6O[C@@H](C)[C@H](O)[C@@H](O)[C@H]6O)C(C)(C)C5CC[C@@]4(C)[C@]3(C)[C@H]2O)[C@@]1(C)O` (stereo not given in full), the activity change, negative = inhibition is 0.583% [at 11.6 µM] (inactive).

Consider `COC(=O)C1=COC(OC2OC(CO)C(O)C(O)C2O)C2C(C)C(OC(C)=O)C(OC(=O)c3ccccc3)C12` (stereo not given), for which the Potency entry was “inactive”.

`CCCCCC(=O)N1CCC[C@H]1C(=O)N[C@@H](Cc1ccc(O)cc1)C(=O)OC` (Hexanoyl-Pro-Tyr-OMe): the Potency entry is “inactive”.

Take `CC1(C)C=Cc2c(ccc3c2[N+]([O-])=C2C3(O)CC34NC(=O)C5(CCCN5C3=O)CC4C2(C)C)O1` (stereo not given): the Potency result is “inactive”.

Take `CN1C(=O)N(c2cc(Cl)cc(Cl)c2)C(=O)[C@@]1(C)Cc1ccc(Br)cc1`: the Potency entry is “inactive”.

In the case of `CC(C)(CC(=O)N1CCCC1)NCC(=O)N1C[C@@H](F)C[C@H]1C#N`, the Potency result is “inactive”.

For `O=C(OC[C@H]1O[C@H](O[C@]2(CO)O[C@H](CO)[C@@H](O)[C@@H]2O)[C@H](O)[C@@H](O)[C@@H]1O)c1ccc(O)cc1`, the Potency result was “inactive”.

Turning to `COc1ccc(Oc2c(Cl)cnn(C3c4ccccc4-c4ccccc43)c2=O)cc1`, the Potency entry was “inactive”.

Take `COc1ccc([C@H]2OC[C@H]3[C@@H]2CO[C@@H]3c2ccc(O[C@@H]3O[C@H](CO)C(O)[C@H](O)[C@H]3O)c(OC)c2)cc1OC` (stereo not given in full): the Potency entry is “inactive”.

In the case of `COC(=O)C1=COC(O[C@@H]2O[C@H](CO)[C@@H](O)[C@H](O)[C@H]2O)[C@@H]2[C@@](C)(O)[C@@H](OC(=O)/C=C/c3ccccc3)C[C@]12O` (stereo not given in full), the Potency entry was “inactive”.

Take `C[C@@H](NC(=O)c1cc(C(=O)N[C@@H](Cc2ccccc2)[C@H](O)CNC2CC2)cc(N(C)S(C)(=O)=O)c1)c1ccccc1`: the Potency entry was “inactive”.

Consider `CCC(C)C1NC(=O)C2CCCN2C(=O)C(CC(O)CO)OC(=O)CCNC(=O)C(C)N(C)C(=O)C(C(C)C)N(C)C1=O` (stereo not given) (cyclo([X13]PI[NMeV][NMeA][βAla]); configuration not given here), for which the Potency result was “inactive”.

Take `COc1cc(/C=C/C(=O)OC[C@H]2O[C@@H](OC3OC=C(C(=O)O)C4C(O)CC(C)(O)C34)[C@H](O)[C@@H](O)[C@@H]2O)cc(OC)c1O` (stereo not given in full): the Potency entry is “inactive”.

In the case of `CCc1cc(CC[C@]2(C3CCCC3)CC(O)=C(Cc3nc4nc(C)cc(C)n4n3)C(=O)O2)cc(CC)n1`, the Potency entry is “inactive”.

For the compound `C=C1CC[C@]2(C(=O)O[C@@H]3O[C@H](CO)[C@@H](O)[C@H](O)[C@H]3O)CC[C@]3(C)C(=CCC4[C@@]5(C)C[C@H](O)[C@@H](O[C@@H]6O[C@H](C(=O)O)[C@@H](O)[C@H](O)[C@H]6O)[C@](C)(C=O)C5CC[C@]43C)C2C1` (stereo not given in full), the outcome was “inactive [at 11.6 µM]”.

Turning to `C[C@@H]1O[C@@H](O[C@@H]2[C@@H](O)[C@H](O[C@H]3[C@H](O[C@H]4CC[C@@]5(C)C(CC[C@]6(C)C5CC=C5[C@@H]7CC(C)(C)CC[C@]7(C(=O)O[C@@H]7O[C@H](CO)[C@@H](O)[C@H](O)[C@H]7O)CC[C@]56C)C4(C)C)O[C@H](C(=O)O)[C@@H](O)[C@@H]3O)OC[C@H]2O)[C@H](O)[C@H](O)[C@H]1O` (stereo not given in full), the outcome was “inactive [at 11.6 µM]”.

As for `O=C(OCC(O)CO[C@@H]1O[C@H](C(=O)O)[C@@H](O)[C@H](O)[C@H]1O)c1ccccc1` (stereo not given in full), the Potency result is “inactive”.

Turning to `COc1cc(CO)cc(OC)c1O[C@@H]1O[C@H](CO)[C@@H](O)[C@H](O)[C@H]1O`, the Potency result is “inactive”.

As for `CC1=C2CC(=O)C(C)CC/C=C(\C)CC2(O)OC1=O` (stereo not given), the Potency entry is “inactive”.

`C=CCc1cc(OC)c(OC(C)C(O)c2ccc(O)c(OC)c2)c(OC)c1` (stereo not given): the Potency result was “inactive”.

`O=C(O)CCc1ccc(NCc2cccc3c2CCCN3CCOc2ccccc2)cc1F`: the Potency entry is “inactive”.

For the compound `O=C(/C=C/c1ccccc1)OC[C@H]1O[C@@H](OC(=O)c2cc(O)c(O)c(O)c2)[C@H](O)[C@@H](O)[C@@H]1O`, the Potency result is “inactive”.

In the case of `CC(=O)NC(Cc1ccccc1)C(=O)NC(C(=O)O)C(C)C` (stereo not drawn) (Ac-Phe-Val-OH; configuration not given here), the Potency result is “inactive”.

Regarding `CC(C)=CCC[C@@](C)(O)[C@H]1CC[C@]2(C)[C@@H]1[C@H](O)CC1[C@@]3(C)CC[C@H](O[C@@H]4O[C@H](CO)[C@@H](O)[C@H](O)[C@H]4O[C@@H]4O[C@H](CO)[C@@H](O)[C@H](O)[C@H]4O)C(C)(C)[C@@H]3CC[C@]12C` (stereo not given in full), the Potency result was “inactive”.

`CC(C)(O)C1CCC2(C)CCCC(C)(O)C2C1` (stereo not given): the Potency result is “inactive”.

Turning to `CC1CC=C2C1CC1(O)C(=O)CC2(C)C1(C)CO` (stereo not given), the Potency result was “inactive”.

`COc1ccc(C(=O)NCc2cc(C(C)C)no2)cc1OC1CCN(C)CC1`: the Potency entry is “inactive”.

For the compound `N[C@@H](CCNCc1ccc(Cl)cc1)C(=O)N1CCCCC1`, the Potency result was “inactive”.

Consider `CC(O)CCc1ccc(O[C@@H]2O[C@H](CO)[C@@H](O)[C@H](O)[C@H]2O)cc1` (stereo not given in full), for which the Potency result was “inactive”.

The values above are taken from PubChem BioAssay (NCATS).
